In PubChem BioAssay (NCATS):
Where “and” joins values, the source holds several entries; their conditions need not be identical. Equal entries are not always repeated. Results filed as inconclusive are left out. Calls of active or inactive are those of the source. Unless noted, the call rests on the fitted dose curve.

target: Vitamin D3 receptor (Homo sapiens) (UniProt P11473); experiment: qHTS assay for small molecule agonists of vitamin D receptor signaling (AID 588543); conditions: HEK293T VDR-UAS-bla, beta-lactamase ratio, 16 h; series mostly up to 76.8 µM;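 further: 0% = DMSO basal and 100% = reference agonist control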
How it was run: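 Measured: β-lactamase reporter activity (CCF4, 405 nm excitation, 460/530 nm emission) in HEK293T VDR-UAS-bla cells after 16 h compound exposure at 37 °C. Normalization against 50 nM 1α,25-dihydroxyvitamin D3 and DMSO; Hill-fit EC50.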

Vitamin D3 receptor (Homo sapiens), sequence (P11473 whole entry, looked up): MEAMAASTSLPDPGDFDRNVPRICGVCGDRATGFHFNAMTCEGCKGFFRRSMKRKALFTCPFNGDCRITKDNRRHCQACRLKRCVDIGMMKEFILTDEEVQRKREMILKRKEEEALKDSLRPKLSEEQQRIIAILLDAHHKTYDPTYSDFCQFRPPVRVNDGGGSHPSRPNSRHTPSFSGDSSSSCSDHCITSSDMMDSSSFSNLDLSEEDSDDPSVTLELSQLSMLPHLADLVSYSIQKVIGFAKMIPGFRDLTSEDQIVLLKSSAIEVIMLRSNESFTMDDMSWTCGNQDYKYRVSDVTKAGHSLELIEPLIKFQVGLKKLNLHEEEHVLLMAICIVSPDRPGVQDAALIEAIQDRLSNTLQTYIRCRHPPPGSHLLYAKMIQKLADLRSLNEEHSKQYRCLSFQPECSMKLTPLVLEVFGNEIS

| SMILES | outcome |
| --- | --- |
| ClC1=C(Cl)[C@]2(Cl)[C@@H]3[C@@H]4C[C@@H]([C@H]5O[C@@H]45)[C@@H]3[C@@]1(Cl)C2(Cl)Cl | inactive |
| COc1ccc(C(c2ccc(OC)cc2)C(Cl)(Cl)Cl)cc1 | inactive |
| CN(C)NC(=O)CCC(=O)O | inactive |
| Clc1cnc(Oc2ccc(Oc3ncc(Cl)cc3Cl)cc2)c(Cl)c1 | inactive |
| CS(=O)(=O)c1ccc(C(=O)C2C(=O)CCCC2=O)c([N+](=O)[O-])c1 | inactive |
| O=S(=O)(O)C(F)(F)C(F)(F)C(F)(F)C(F)(F)F | inactive |
| CCCCCCCCCCCCCCCC[N+](C)(C)C | inactive |
| CO/C=C(/C(=O)OC)c1ccccc1Oc1cc(Oc2ccccc2C#N)ncn1 | inactive |
| Nc1ccc(Sc2ccc(N)cc2)cc1 | inactive |

system: not listed separately; experiment: qHTS assay for small molecule agonists of retinoid X receptor alpha signaling (AID 588544); conditions: HEK293T RXRa-UAS-bla, beta-lactamase reporter, 18 h; 530 nm emission; further: potency means the concentration at half of the fitted maximal effect

| SMILES | max response |
| --- | --- |
| CCCCCCCCCC(CC)c1ccc(S(=O)(=O)O)cc1 (configuration not stated) | 2.78% and -0.585% |
| CN(C)NC(=O)CCC(=O)O | 6.92% and -25.6% |
| CS(=O)(=O)c1ccc(C(=O)C2C(=O)CCCC2=O)c([N+](=O)[O-])c1 | 11.3% |
| CCCCOC(=O)c1ccccc1C(=O)OCc1ccccc1 | -17.6% and 5.59% |
| Nc1ccc(Sc2ccc(N)cc2)cc1 | 14.5% and 0.308% |
| O=C(O)c1cc(Oc2ccc(C(F)(F)F)cc2Cl)ccc1[N+](=O)[O-] | 11.8% |

target: Retinoic acid receptor RXR-alpha (Homo sapiens) (UniProt P19793); experiment: as above; conditions: HEK293T RXRa-UAS-bla, beta-lactamase reporter, 18 h; series mostly up to 76.7 µM
Sequence (P19793 whole entry, looked up): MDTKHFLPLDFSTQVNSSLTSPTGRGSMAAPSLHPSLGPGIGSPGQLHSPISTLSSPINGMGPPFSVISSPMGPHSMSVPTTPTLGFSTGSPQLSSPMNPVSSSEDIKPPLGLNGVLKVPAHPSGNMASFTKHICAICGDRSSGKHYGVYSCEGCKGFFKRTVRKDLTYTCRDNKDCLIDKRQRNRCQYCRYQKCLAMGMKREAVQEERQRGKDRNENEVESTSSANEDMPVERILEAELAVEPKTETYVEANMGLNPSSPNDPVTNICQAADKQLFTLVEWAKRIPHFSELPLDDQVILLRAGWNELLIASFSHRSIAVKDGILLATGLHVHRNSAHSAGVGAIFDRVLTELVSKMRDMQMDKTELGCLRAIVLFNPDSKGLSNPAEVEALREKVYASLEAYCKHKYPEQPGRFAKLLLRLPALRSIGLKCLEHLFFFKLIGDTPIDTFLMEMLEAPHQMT

| SMILES | Potency |
| --- | --- |
| CCCCCCCCCC(CC)c1ccc(S(=O)(=O)O)cc1 (configuration not stated) | inactive |
| CN(C)NC(=O)CCC(=O)O | inactive |
| CS(=O)(=O)c1ccc(C(=O)C2C(=O)CCCC2=O)c([N+](=O)[O-])c1 | 17.8 µM (active) |
| CCCCOC(=O)c1ccccc1C(=O)OCc1ccccc1 | inactive |
| Nc1ccc(Sc2ccc(N)cc2)cc1 | inactive |
| O=C(O)c1cc(Oc2ccc(C(F)(F)F)cc2Cl)ccc1[N+](=O)[O-] | inactive |

system: not listed separately; experiment: qHTS assay for small molecule antagonists of retinoid X receptor alpha signaling (AID 588546); conditions: HEK293T RXRa-UAS-bla, beta-lactamase ratio, antagonist mode; measured here: W530 green channel, cytotoxicity proxy;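 further: cells stimulated with 9-cis-retinoic acid as agonist; on the % scale 0 is the no-effect control and ±100 the full control effect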
How it was run: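 Beta-lactamase reporter inhibition, read as CCF4 fluorescence ratio (ex 405, em 460/530 nm) after 2 h at RT. HEK293T UAS-bla cells, 2500/well, were stimulated with 9-cis-RA at 500 or 100 nM final alongside test compound for 18 h at 37 C.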

| SMILES | max response |
| --- | --- |
| CCCCCCCCCC(CC)c1ccc(S(=O)(=O)O)cc1 (configuration not stated) | -9.16% and 3.96% |
| ClC1=C(Cl)[C@]2(Cl)[C@@H]3[C@@H]4C[C@@H]([C@H]5O[C@@H]45)[C@@H]3[C@@]1(Cl)C2(Cl)Cl | 5.74% |
| COc1ccc(C(c2ccc(OC)cc2)C(Cl)(Cl)Cl)cc1 | -3.69% and 8.92% |
| CN(C)NC(=O)CCC(=O)O | -8.59% and -3.29% |
| Clc1cnc(Oc2ccc(Oc3ncc(Cl)cc3Cl)cc2)c(Cl)c1 | -4.82% |
| CS(=O)(=O)c1ccc(C(=O)C2C(=O)CCCC2=O)c([N+](=O)[O-])c1 | -0.159% |
| CCCCCCCCCCCCCCCC[N+](C)(C)C | -7.98% |
| CCCCOC(=O)c1ccccc1C(=O)OCc1ccccc1 | -7.26% and -17.3% |
| Nc1ccc(Sc2ccc(N)cc2)cc1 | 1.56% and -5.13% |
| O=C(O)c1cc(Oc2ccc(C(F)(F)F)cc2Cl)ccc1[N+](=O)[O-] | -4.23% |

target: Thyroid hormone receptor beta (Homo sapiens) (UniProt P10828); experiment: qHTS assay for small molecule antagonists of thyroid hormone receptor beta signaling (AID 588547; active means well fitted inhibition curve with a large enough effect in the signal ratio, with a control signal flat, not every such curve was filed as active; the % refers to the signal ratio;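 further: cells stimulated with 0.4 nM T3 agonist during compound exposure; on the % scale 0 is the no-effect control and ±100 the full control effect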); conditions: TR-UAS-bla HEK293, beta-lactamase ratio, antagonist mode, 18 h
How it was run: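 TR-UAS-bla GripTite HEK293 cells in 2% charcoal/dextran FBS medium; compounds 0.59 nM to 92 uM with T3 at 0.4nM final, 18 h at 37 C. Beta-lactamase read by CCF4 fluorescence (460/530 nm); Hill fits gave IC50 and efficacy.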

Thyroid hormone receptor beta (Homo sapiens), sequence (P10828 whole entry, looked up): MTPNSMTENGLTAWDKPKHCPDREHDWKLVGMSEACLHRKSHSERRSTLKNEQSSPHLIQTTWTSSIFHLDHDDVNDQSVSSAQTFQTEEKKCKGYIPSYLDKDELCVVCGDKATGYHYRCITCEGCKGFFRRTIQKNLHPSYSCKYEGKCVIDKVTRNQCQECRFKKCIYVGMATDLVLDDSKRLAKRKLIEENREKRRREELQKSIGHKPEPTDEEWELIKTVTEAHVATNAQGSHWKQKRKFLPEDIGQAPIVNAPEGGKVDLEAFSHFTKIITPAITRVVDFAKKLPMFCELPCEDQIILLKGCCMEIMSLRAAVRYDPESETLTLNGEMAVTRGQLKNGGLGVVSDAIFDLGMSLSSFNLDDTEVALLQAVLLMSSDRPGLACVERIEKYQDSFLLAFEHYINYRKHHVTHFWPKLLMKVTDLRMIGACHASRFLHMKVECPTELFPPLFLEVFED

| SMILES | activity change % (negative = inhibition) |
| --- | --- |
| CCCCCCCCCC(CC)c1ccc(S(=O)(=O)O)cc1 (configuration not stated) | 6.11% (inactive) and -12% (inactive) |
| ClC1=C(Cl)[C@]2(Cl)[C@@H]3[C@@H]4C[C@@H]([C@H]5O[C@@H]45)[C@@H]3[C@@]1(Cl)C2(Cl)Cl | -14.5% (inactive) |
| COc1ccc(C(c2ccc(OC)cc2)C(Cl)(Cl)Cl)cc1 | 0.506% (inactive) and -1.09% (inactive) and 26% (inactive) |
| CN(C)NC(=O)CCC(=O)O | -3.38% (inactive) |
| CS(=O)(=O)c1ccc(C(=O)C2C(=O)CCCC2=O)c([N+](=O)[O-])c1 | 9.38% (inactive) |
| O=S(=O)(O)C(F)(F)C(F)(F)C(F)(F)C(F)(F)F | -13.9% (inactive) |
| CCCCOC(=O)c1ccccc1C(=O)OCc1ccccc1 | 11.3% (inactive) |
| Nc1ccc(Sc2ccc(N)cc2)cc1 | -2.35% (inactive) and -11.2% (inactive) |
| O=C(O)c1cc(Oc2ccc(C(F)(F)F)cc2Cl)ccc1[N+](=O)[O-] | -21.5% (inactive) |

target: Voltage-gated inwardly rectifying potassium channel KCNH2 (Homo sapiens) (UniProt Q12809); experiment: qHTS Assay for Small Molecule Inhibitors of the Human hERG Channel Activity (AID 588834; active means well fitted inhibition curve with a large enough effect;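 further: lower thallium flux fluorescence means stronger hERG block; nearly all actives have a fitted effect of over 50% in size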; further: potency means the concentration at half of the fitted maximal effect); conditions: U2OS BacMam hERG, FluxOR thallium flux fluorescence; series mostly up to 46.1 µM
How it was run: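 Homogeneous FluxOR thallium flux assay using hERG-expressing U2OS cells (BacMam). Compound treatment about 10 minutes preceded stimulation; reduced fluorescence taken as channel block.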

Voltage-gated inwardly rectifying potassium channel KCNH2 (Homo sapiens), sequence (Q12809 whole entry, looked up): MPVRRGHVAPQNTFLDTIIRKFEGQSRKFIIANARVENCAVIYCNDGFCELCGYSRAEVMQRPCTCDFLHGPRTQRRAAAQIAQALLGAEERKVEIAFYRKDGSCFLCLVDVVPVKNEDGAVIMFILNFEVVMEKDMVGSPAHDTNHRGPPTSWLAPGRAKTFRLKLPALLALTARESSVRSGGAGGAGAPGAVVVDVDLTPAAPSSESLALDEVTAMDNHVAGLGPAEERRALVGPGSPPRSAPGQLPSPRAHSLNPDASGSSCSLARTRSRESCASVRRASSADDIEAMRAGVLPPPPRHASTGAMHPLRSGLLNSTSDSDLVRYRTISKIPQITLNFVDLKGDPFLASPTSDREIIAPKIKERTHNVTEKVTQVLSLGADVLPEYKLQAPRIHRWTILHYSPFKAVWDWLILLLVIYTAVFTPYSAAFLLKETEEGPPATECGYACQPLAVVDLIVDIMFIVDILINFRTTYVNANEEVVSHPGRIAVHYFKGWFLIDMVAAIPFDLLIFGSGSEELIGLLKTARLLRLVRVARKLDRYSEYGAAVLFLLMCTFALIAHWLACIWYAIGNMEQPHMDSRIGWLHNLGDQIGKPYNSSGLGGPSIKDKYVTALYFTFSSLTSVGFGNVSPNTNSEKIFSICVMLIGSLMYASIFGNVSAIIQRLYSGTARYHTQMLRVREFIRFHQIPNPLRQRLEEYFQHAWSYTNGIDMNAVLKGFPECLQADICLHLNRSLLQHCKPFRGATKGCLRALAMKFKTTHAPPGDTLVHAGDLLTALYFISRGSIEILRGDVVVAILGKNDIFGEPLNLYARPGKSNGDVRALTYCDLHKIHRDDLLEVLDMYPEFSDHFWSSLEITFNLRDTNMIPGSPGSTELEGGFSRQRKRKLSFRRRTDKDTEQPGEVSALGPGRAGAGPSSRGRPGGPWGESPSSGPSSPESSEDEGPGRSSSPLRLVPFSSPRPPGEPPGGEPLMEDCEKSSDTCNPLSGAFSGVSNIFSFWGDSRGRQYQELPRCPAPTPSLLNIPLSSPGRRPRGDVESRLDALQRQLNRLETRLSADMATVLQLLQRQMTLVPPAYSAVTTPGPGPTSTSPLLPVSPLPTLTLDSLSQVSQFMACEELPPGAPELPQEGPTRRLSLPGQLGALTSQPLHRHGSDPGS

| SMILES | Potency |
| --- | --- |
| CCCCCCCCCC(CC)c1ccc(S(=O)(=O)O)cc1 (configuration not stated) | inactive |
| COc1ccc(C(c2ccc(OC)cc2)C(Cl)(Cl)Cl)cc1 | 10 µM (active) and 22.4 µM (active) |
| CN(C)NC(=O)CCC(=O)O | inactive |
| Brc1ccccc1-c1ccccc1 | 28.2 µM (active) |
| Clc1cnc(Oc2ccc(Oc3ncc(Cl)cc3Cl)cc2)c(Cl)c1 | inactive |
| CCCCCCCCCCCCCCCC[N+](C)(C)C | inactive |
| Nc1ccc(Sc2ccc(N)cc2)cc1 | inactive |

target: Luciferin 4-monooxygenase (Photinus pyralis) (UniProt P08659); experiment: Biochemical firefly luciferase enzyme assay for NPC (AID 624030; active means well fitted inhibition curve with a large enough effect; further: nearly all actives have a fitted effect of over 70% in size; further: potency means the concentration at half of the fitted maximal effect); conditions: purified P. pyralis luciferase, luminescence, 5 min; series mostly up to 58.6 µM
How it was run: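 Purified P. pyralis luciferase at 10 nM in 50 mM Tris Acetate (final), luminescence read within 5 minutes of enzyme addition to compounds. Activity normalised to PTC124 versus DMSO; concentration-response curves classed by r2, magnitude and activity.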

Luciferin 4-monooxygenase (Photinus pyralis), sequence (P08659 whole entry, looked up): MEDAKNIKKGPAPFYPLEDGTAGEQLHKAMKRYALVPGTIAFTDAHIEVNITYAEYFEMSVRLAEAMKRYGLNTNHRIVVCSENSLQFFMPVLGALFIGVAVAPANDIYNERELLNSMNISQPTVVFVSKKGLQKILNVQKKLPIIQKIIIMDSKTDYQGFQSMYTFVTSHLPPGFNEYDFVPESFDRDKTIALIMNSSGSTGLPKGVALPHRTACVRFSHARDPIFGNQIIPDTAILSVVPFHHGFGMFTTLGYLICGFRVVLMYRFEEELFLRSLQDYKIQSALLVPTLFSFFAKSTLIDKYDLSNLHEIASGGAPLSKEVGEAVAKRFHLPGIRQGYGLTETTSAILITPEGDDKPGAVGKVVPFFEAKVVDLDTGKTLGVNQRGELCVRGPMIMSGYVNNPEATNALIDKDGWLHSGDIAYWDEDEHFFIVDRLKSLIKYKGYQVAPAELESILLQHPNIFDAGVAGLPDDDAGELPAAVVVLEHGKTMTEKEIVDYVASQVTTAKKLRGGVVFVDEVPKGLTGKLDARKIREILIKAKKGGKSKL

| SMILES | Potency |
| --- | --- |
| CCCCCCCCCC(CC)c1ccc(S(=O)(=O)O)cc1 (configuration not stated) | inactive |
| ClC1=C(Cl)[C@]2(Cl)[C@@H]3[C@@H]4C[C@@H]([C@H]5O[C@@H]45)[C@@H]3[C@@]1(Cl)C2(Cl)Cl | inactive |
| COc1ccc(C(c2ccc(OC)cc2)C(Cl)(Cl)Cl)cc1 | inactive |
| CS(=O)(=O)c1ccc(C(=O)C2C(=O)CCCC2=O)c([N+](=O)[O-])c1 | inactive |
| O=S(=O)(O)C(F)(F)C(F)(F)C(F)(F)C(F)(F)F | inactive |
| CCCCCCCCCCCCCCCC[N+](C)(C)C | inactive |
| CO/C=C(/C(=O)OC)c1ccccc1Oc1cc(Oc2ccccc2C#N)ncn1 | inactive |
| [Cl][In]([Cl])[Cl] | 14.8 µM (active) |
| CCCCOC(=O)c1ccccc1C(=O)OCc1ccccc1 | inactive |
| O=C(O)c1cc(Oc2ccc(C(F)(F)F)cc2Cl)ccc1[N+](=O)[O-] | inactive |
